From PubChem BioAssay
Only some compounds are listed: those with a hit (about 1.3% of all), similar ones and a draw of the others.
PvdQ inh: P. aeruginosa PvdQ acylase inhibition; purified PvdQ acylase, fluorescence plate reader; inhibition, % at 10 µM; 340,000 tested, 0.063% active; in the data active means inhibition above about 30%, passing the limit was not always enough;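 further: 0% = vehicle neutral wells and 100% = reference inhibitor wells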
CR mimetic SO: lowers age-related superoxide in aged yeast cells; S. cerevisiae aged cells, superoxide DHE fluorescence; stronger effect = lower value; superoxide response (% of plate mean), % at 10 µM; 330,000 tested, 0.18% active;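 active means superoxide response under a set limit, about three screen SD below normal, cut at about 65% in these data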;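 further: yeast aged for seven days with compound at 30 °C before DHE staining; 100% = average MFI of all compound-treated wells on the plate with controls excluded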
OPRM1-OPRD1 ag: agonists of human mu-delta opioid receptor heterodimerization; activation, % at 9.3 µM; cells, OPRM1-OPRD1 heterodimerization, luminescence; AID 504326; 340,000 tested, 0.3% active; P35372+P41143; in the data active means activation above about 18%;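 further: 0% = vehicle-treated cells and 100% = reference agonist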
Target sequence (P35372 whole entry, looked up): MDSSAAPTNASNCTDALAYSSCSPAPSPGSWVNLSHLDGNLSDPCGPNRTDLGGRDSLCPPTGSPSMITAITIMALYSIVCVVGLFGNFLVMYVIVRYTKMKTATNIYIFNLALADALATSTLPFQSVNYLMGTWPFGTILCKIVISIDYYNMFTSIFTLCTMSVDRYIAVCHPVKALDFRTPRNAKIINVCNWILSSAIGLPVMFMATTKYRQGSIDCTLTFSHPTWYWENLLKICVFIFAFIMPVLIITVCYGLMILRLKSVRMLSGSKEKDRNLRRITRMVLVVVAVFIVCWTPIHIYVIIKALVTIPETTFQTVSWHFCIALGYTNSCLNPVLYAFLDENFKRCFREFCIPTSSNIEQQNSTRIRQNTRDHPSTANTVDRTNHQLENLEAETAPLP
Target sequence (P41143 whole entry, looked up): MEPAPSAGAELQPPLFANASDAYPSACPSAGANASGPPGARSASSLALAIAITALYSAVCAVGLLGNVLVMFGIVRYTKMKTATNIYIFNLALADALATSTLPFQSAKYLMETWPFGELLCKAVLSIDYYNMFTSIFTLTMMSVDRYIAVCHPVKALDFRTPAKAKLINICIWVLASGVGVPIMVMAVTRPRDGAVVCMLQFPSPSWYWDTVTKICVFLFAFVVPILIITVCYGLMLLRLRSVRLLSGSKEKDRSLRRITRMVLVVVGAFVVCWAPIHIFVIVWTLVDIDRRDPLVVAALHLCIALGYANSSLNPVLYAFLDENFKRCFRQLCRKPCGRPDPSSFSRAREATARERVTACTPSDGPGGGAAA
MOR-DOR inv ag: inverse agonist of human OPRM1-OPRD1 heterodimerization; 340,000 tested, 0.21% active; cell-based MOR-DOR heterodimer luminescence, inverse agonism; inhibition, % at 9.3 µM; P35372+P41143; AID 504357; in the data active means inhibition above about 22%, passing the limit was not always enough;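 further: 0% = cells with DMSO and 100% = wells without cells with DMSO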
HTR5A inv ctr: counter-screen for OPRM1-OPRD1 inverse agonists: human HTR5A inverse agonism; P47898; inhibition, % at 9.3 µM; 340,000 tested, 0.083% active; AID 504634; HTR5A cell line, luminescence; in the data active means inhibition mostly above about 23%, no sharp cut-off; inactive means mostly below about 18%;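 further: 0% = cells with DMSO and 100% = no-cell wells with DMSO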
HTR5A ag: activates human HTR5A in OPRM1-OPRD1 agonist counter-screen. P47898. activation, % at 9.3 µM. 340,000 tested, 0.61% active. HTR5A agonist assay, luminescence, cell-based; in the data active means activation mostly above about 9.5%, no sharp cut-off; inactive means mostly below about 7.6%;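 further: 0% = cells with vehicle only and 100% = reference agonist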
Superoxide pick: yeast aging superoxide inhibition, cherry pick confirmation; shares compounds with CR mimetic SO; S. cerevisiae aging, superoxide DHE fluorescence; stronger effect = lower value; superoxide response (% of plate), % at 10 µM; 850 tested, 1% active; AID 434994;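 active means superoxide signal below 65% of the plate average of sample wells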;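 further: cells aged with compound for 7 days at 30 degrees C before staining; 100% equals mean DHE fluorescence of all compound wells on the plate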
DHE counter: DHE fluorescence interference, counter-screen artifact; shares compounds with CR mimetic SO; S. cerevisiae BY4741, flow cytometry; stronger effect = lower value; fluorescence response, % at 10 µM; 850 tested, under 10 active;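 active means fluorescence response below 15%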;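 further: percent of the mean fluorescence averaged over all compound wells on the plate; lower means stronger quenching of DHE signal or ROS scavenging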
Starred values were filed as active, the others as inactive; x = not tested or not shown.

SMILES	PvdQ inh	CR mimetic SO	OPRM1-OPRD1 ag	MOR-DOR inv ag	HTR5A inv ctr	HTR5A ag	Superoxide pick	DHE counter
O=C(CN1CCN(c2ccccn2)CC1)Nc1cccc(F)c1	3	101	-2	10	-11	3	110	92
Cc1nc(-c2ccc(S(=O)(=O)Nc3cc(S(=O)(=O)N(C)C)ccc3C)s2)cs1	-6	64*	-2	10	0	6	114	117
Cc1ccc(NS(=O)(=O)c2cc3c4c(cccc4c2)C(=O)NC3=O)cc1C	-9	108	3	-18	-7	0	x	x
COc1cccc(CC(=O)Nc2nc(-c3cccnc3)cs2)c1	13	98	-2	11	-1	1	x	x
Cc1cc(C)n(-c2ccc(C(=O)NC(C)C)cc2)n1	-10	105	-3	14	2	3	x	x
Cc1cc(C)c(C(=O)CC2(O)C(=O)Nc3ccccc32)cc1C (stereo unspecified)	-17	100	0	2	22	-9	x	x
COc1ccc(S(=O)(=O)CC(=O)c2cc3cc(Br)ccc3oc2=O)cc1	-9	96	1	-5	4	-5	x	x
CCn1c(CNC(=O)c2ccccc2F)nnc1SCC(=O)Nc1nncs1	-13	100	-1	4	3	-1	x	x
Cc1cccc(C)c1OCC(=O)NCc1ccccc1	-6	46*	-3	14	7	-2	110	111
CNC(=O)c1ccc(Nc2nnc(-c3ccc(C)c(S(N)(=O)=O)c3)c3ccccc23)cc1	2	102	-3	15	-4	1	94	91
O=C1C(C=NCCCn2ccnc2)=C(O)c2ccccc21	2	97	-1	8	-16	2	x	x
Cc1ccc(CNC(=O)Cc2ccc(-n3c(=O)[nH]c4ccsc4c3=O)cc2)cc1	2	56*	-3	19	0	2	108	100
CC(=O)c1ccc(NC(=S)NC(=O)/C=C/c2ccc(F)cc2)cc1	-11	49*	-1	6	1	0	102	105
Cc1cccc(-n2ncc3c(N4CCOCC4)ncnc32)c1	-13	97	1	-6	-3	1	100	91
C=CCn1c(SCC(=O)Nc2ccc3c(c2)OCCO3)nnc1-c1ccco1	-1	92	-2	12	23	-2	104	102
CCCCCCOC(=O)CCc1c(C)nc(N)[nH]c1=O	-4	104	-1	6	-12	4	x	x
CCOC(=O)c1c(NC(=O)CCC(=O)O)sc2c1CCCCC2	-1	90	1	-5	-21	5	x	x
Cc1cccc(-n2ncc3c(N4CCCC4)ncnc32)c1	-6	104	-3	14	-1	0	92	109
Cc1cc(NS(=O)(=O)c2ccccc2)cc(Cl)c1O	3	103	2	-12	-7	2	87	91
COc1ccc(NC(=O)CCn2c(=S)[nH]c3ccccc3c2=O)cc1	2	65*	-3	17	1	0	115	112
COCCCNC(=O)/C=C/c1cccc(Cl)c1	-10	92	0	0	3	0	x	x
COc1ccc(CC(=O)Nc2nc(-c3cccnc3)cs2)cc1	4	63*	-4	20	-2	0	98	108
NS(=O)(=O)c1cccc(NS(=O)(=O)c2ccc3ccccc3c2)c1	-15	114	-2	11	5	-1	x	x
N#C/C(=C/c1cccs1)c1nc2ccccc2[nH]1	7	60*	6	-29	-3	0	111	107
CCN(CC(=O)Nc1cccc(OC)c1)C(=O)c1ccco1	-19	107	-2	10	6	-2	x	x
SMILES	PvdQ inh	CR mimetic SO	OPRM1-OPRD1 ag	MOR-DOR inv ag	HTR5A inv ctr	HTR5A ag	Superoxide pick	DHE counter
COc1ccccc1-c1nnc(NC(=O)c2ccc(S(=O)(=O)N3CCCC3)cc2)o1	-15	101	2	-11	-27	7	116	106
COc1cccc(NC(=O)CN2CCN(CC(=O)Nc3ccc(F)cc3)CC2)c1	-13	61*	-1	4	0	0	113	105
CCOc1ccc(C(=O)N2CCN(c3cccc(Cl)c3)CC2)cc1	-13	115	2	-11	15	-2	104	89
CCOC(=O)[C@H]1[C@H]2COc3ccc(Br)cc3[C@@H]2N2C(=O)c3c(C)cc(C)cc3NC(=O)[C@@]12C	-16	77	-2	10	-8	-1	x	x
O=C(O)c1cnc2ccccc2n1	-6	64*	-1	5	-5	-3	71	94
CCCn1c(CN2CCN(C(C)=O)CC2)nc2cc(S(=O)(=O)N(C)C)ccc21	1	110	0	-4	14	-5	x	x
CC(=O)c1ccc(N/N=C2/CCCNC2=O)cc1	-7	63*	x	x	x	x	107	102
Cc1ccc(S(=O)(=O)N(C)CC(=O)NCCCn2ccnc2)cc1	-4	99	0	-3	-1	4	x	x
CCn1c(SCC(=O)Nc2ccc(C(=O)OC)cc2)nnc1-c1cccs1	-11	89	-2	11	-2	0	105	101
Cc1ccc(N2CCN(C(=O)c3ccccc3F)CC2)c(C)c1	-10	92	2	-12	-21	-1	99	103
Cc1noc(C)c1COc1ccc(C(=O)N2CCN(c3cccc(Cl)c3)CC2)cc1	3	x	0	0	4	7	x	x
CC1=C(C(=O)OCc2ccccc2)C(c2ccccc2OS(=O)(=O)c2ccccc2[N+](=O)[O-])NC(=O)N1CCCC(=O)O (stereo unspecified)	x	107	x	x	x	x	x	x
CCCOc1ccc(NC(=O)C2CC(=O)N3CCCN=C3S2)cc1 (stereo unspecified)	-5	65*	-1	6	-8	-3	95	107
COc1ccc(C(=O)N2CCN(c3cccc(Cl)c3)CC2)cc1	-3	101	0	2	-13	2	98	108
COc1cccc(NC(=S)NC(=O)/C=C/c2ccc(F)cc2)c1	1	92	2	-9	-34	-5	x	x
O=[N+]([O-])c1cc(Br)c(Nc2ccccc2)c([N+](=O)[O-])c1	-6	53*	4	-16	4	-1	84	100
Cc1nc(SCc2nc3cc(Cl)c(F)cc3[nH]2)c2oc3ccccc3c2n1	-8	106	4	-20	-33	5	x	x
